# Screening results (PubChem)
# Sfp PPTase inh = inhibitors of Bacillus subtilis Sfp phosphopantetheinyl transferase | Q9F4F7 | Biochemical Sfp PPTase activity, qHTS | Potency, µM, inactives show largest response in the series, negative = inhibition, usual class: inhibitors | actives 3.5% (n = 310,000) | AID 1490;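 further: the enzyme is Sfp with the accession as filed and its product quenches rhodamine fluorescence; potency means the concentration at half of the fitted maximal effect; 0% = enzyme reaction without inhibitor and -100% = no enzyme wells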
#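 Reaction rates are the 30-min fluorescence difference (ex 525, em 598 nm) in wells containing 15 nM Sfp, 5 uM rhodamine-CoA and 12.5 uM BHQ-2-YbbR at pH 7.6 with 10 mM MgCl2.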
# VDR inh = blocks the human vitamin D receptor. Potency, µM, without a hit: max response, negative = inhibition, hits mostly inhibitors. P11473. VDR-SRC2-3 peptide fluorescence polarization, 2 h. actives 0.93% (n = 400,000). AID 504847; further: potency means the concentration at half of the fitted maximal effect
# Target sequence (P11473 whole entry, looked up): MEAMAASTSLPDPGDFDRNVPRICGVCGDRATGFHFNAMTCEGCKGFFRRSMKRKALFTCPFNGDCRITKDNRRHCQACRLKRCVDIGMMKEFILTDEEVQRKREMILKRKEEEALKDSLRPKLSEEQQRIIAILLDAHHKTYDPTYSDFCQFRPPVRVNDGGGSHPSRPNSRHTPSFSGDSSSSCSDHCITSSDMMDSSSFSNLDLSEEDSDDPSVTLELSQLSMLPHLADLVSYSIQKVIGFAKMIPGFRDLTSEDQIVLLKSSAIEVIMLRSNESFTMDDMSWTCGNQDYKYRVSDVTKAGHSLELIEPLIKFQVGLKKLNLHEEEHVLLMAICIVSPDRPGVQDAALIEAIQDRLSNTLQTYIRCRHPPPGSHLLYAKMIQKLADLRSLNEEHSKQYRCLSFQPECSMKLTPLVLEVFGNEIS
#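 Fluorescence polarization assay of small-molecule disruption of VDR binding to coregulator peptide SRC2-3. Compounds and controls pin-transferred, then read after 2 h incubation at ambient room temperature.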
# PLK1 PBD block = inhibitors of human PLK1 polo-box domain binding; P53350; Plk1 PBD binding of FITC phosphopeptide, fluorescence polarization; Potency, µM, without a hit: max response, negative = inhibition, usual class: inhibitors; actives 2.8% (n = 360,000); further: potency means the concentration at half of the fitted maximal effect; series mostly up to about 57 µM; nearly all actives have a fitted effect of over 65% in size
# G9a block = inhibitors of human histone lysine methyltransferase G9a | Q96KQ7 | G9a H3K9 monomethylation, AlphaScreen, 2 h | Potency, µM (top dose mostly 102 µM), for the others: at the highest dose activity, negative = inhibition, usual class: inhibitors | actives 8.8% (n = 350,000) | AID 504332; further: potency means the concentration at half of the fitted maximal effect; nearly all actives have a fitted effect of over 75% in size
# Target sequence (Q96KQ7 913-1193 limits assumed): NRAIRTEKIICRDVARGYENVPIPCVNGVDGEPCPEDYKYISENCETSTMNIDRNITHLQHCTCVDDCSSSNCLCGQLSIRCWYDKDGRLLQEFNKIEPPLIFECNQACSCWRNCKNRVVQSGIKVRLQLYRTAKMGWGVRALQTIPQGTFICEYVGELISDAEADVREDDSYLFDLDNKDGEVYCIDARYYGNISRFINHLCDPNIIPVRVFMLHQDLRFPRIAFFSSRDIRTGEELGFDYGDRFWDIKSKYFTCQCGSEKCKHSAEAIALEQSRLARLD
#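 AlphaScreen detection with an anti-monomethyl H3K9 antibody quantified product after a 2 h room-temperature reaction containing 500 nM biotinylated H3K9 peptide, 20 µM SAM and 20 nM enzyme, which had been preincubated 15 min with compound.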
# Mm-Cpn inhibitor = inhibitors of Methanococcus maripaludis chaperonin TRiC (MmCpn); purified Mm-Cpn ATPase, ADP Transcreener TR-FRET; Potency, µM (series often up to 76.9 µM), without a hit: at the top dose activity, negative = inhibition, usual class: inhibitors; actives 0.031% (n = 330,000); AID 504842; further: potency means the concentration at half of the fitted maximal effect; nearly all actives have a fitted effect of over 80% in size
#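 Inhibition of chaperonin ATP hydrolysis is measured as reduced ADP production, detected by competitive TR-FRET in which signal falls with ADP. Final enzyme 25 nM and ATP 10 uM, reacted 30 min at 37°C.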
# CCT modulator = cytosolic chaperonin activity modulation; purified chaperonin ATPase assay, HTRF ADP detection, 30 min; activity change, % (concentration not given with the values), hits read low; actives 0.3% (n = 360,000); AID 651819; in the data active means activity change below about -30%
#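 TRiC at 40 or 20 nM final (batch-dependent) in 30 mM Tris pH 7.4, 100 mM KCl, 5 mM MgCl2, 1 mM DTT, with compound at single 76 uM and 10 uM ATP, 30 min at 37 deg C. ADP detected by HTRF Transcreener, 665/615 ratio.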
# Active calls of the source: *; ? = inconclusive; . = no result given; ! = not confirmed by another sample; [ ] = another dose, or the depositor's remark. In the library only some 10% were active in any assay of this set; here they are far more common. Unless noted, the call rests on the fitted dose curve; in most records, active means well fitted curve in the direction sought with a large enough effect; inconclusive means small, poorly fitted or top-dose-only effect, or another doubt; inactive means no such curve, though single readings can be large; an effect the other way counts as inactive or inconclusive. Unless noted, on the % scale 0 is the no-effect control and ±100 the full control effect.
SMILES,Sfp PPTase inh,VDR inh,PLK1 PBD block,G9a block,Mm-Cpn inhibitor,CCT modulator
CN(C)c1ccc(NC(=O)COC(=O)CCC(=O)c2ccc(F)cc2)cc1,-14.7%,-14.5%,1.5%,2.51µM*,-3.4%,-0.6
Cc1csc(C(C)N(C)C(=O)c2ccc(OC3CCN(Cc4ccccn4)CC3)cc2)n1 (configuration not stated),0.5%,-9.2%,-17.2%,70.8µM*,1.7%,-1.0
COc1ccc(-n2c(SCC(=O)NCc3ccccc3)nc3n[nH]c(C)c3c2=N)cc1,.,8.5%,.,10.2%[59 µM],.,.
CC(C)(C)c1cc(CCC(=O)NCc2cccnc2)cc(C(C)(C)C)c1O,22.4µM*,15.4%,-4.2%,.,0.2%,1.0
CCOC(=O)C1Nc2ccc(OC(F)(F)F)cc2C2C=CCC12 (configuration not stated),.,?,?,.,.,1.1
CCOC(=O)c1c(C)n(C)c2ccc(OC)c(NC(=O)CN3CCN(Cc4ccccc4)CC3)c12,2.7%,2.7%,0.7%,-44.1%,2.1%,-1.4
CC(Sc1nnc(COc2ccc(Cl)cc2)o1)C(=O)Nc1ccc(N2CCOCC2)cc1 (configuration not stated),.,2.0%,-8.7%,35.5µM*,-1.3%,-0.7
C=C(C)[C@H]1CC=C(CO)CC1,16.9%,2.4%,.,25.5%[59 µM],.,.
C/C(=N/NC(=O)c1ccc(Br)o1)c1cccc(NC(=O)c2ccc(C)o2)c1,8.3%,?,7.52µM*,24.1%[59 µM],3.4%,1.6
CCOC(=O)N1CCc2c(sc3c2C(=O)NC(c2ccccc2)N3)C1 (configuration not stated),56.2µM*,-27.4%,?,?,-3.7%,-0.8
Cc1ccc(Cn2ccn(Cc3ccc(C)cc3)c(=O)c2=O)cc1,.,7.7%,.,-12.6%[59 µM],.,.
CCOC(=O)C(NC(=O)c1ccccc1)=C(C)C,-3.0%,-1.5%,-1.8%,17.4%,2.2%,-0.4
C/C(=N\NC(=O)c1cccc(S(=O)(=O)N2CCOCC2)c1)c1ccc(C#N)cc1,3.0%,0.6%,-5.3%,39.8µM*,3.9%,-1.8
CCNS(=O)(=O)c1ccc(NC(=O)c2ccc(Cn3cc([N+](=O)[O-])cn3)o2)cc1,1.2%,-20.8%,0.9%,50.1µM*,7.1%,-0.7
Cc1cc(=O)[nH]c(N/N=C/c2c(C)nn(-c3ccccc3)c2C)n1,-19.8%,-7.0%,2.2%,25.1µM*,1.8%,-2.2
O=C(COc1ccccc1Cl)Nc1ccc(Cl)c(-c2nc3ccccc3o2)c1,.,-3.7%,.,5.2%[59 µM],.,.
CCC(=O)N1CCc2cc(S(=O)(=O)NCCC(=O)Nc3cc(C)cc(C)c3)ccc21,13.2%,-7.5%,26.7µM*,-17.5%[59 µM],1.4%,-0.9
CO[C@H]1COC(=O)C/C=C\[C@H](C)[C@@H](NS(=O)(=O)c2ccc(C)cc2)COC(=O)CCC[C@@H]1C,5.3%,.,.,.,.,.
Cc1cccc(Nc2nc(-c3ccc(F)cc3)cs2)n1,-25.7%,-22.6%,-21.0%,-45.4%,1.0%,-4.2
CSc1ccc2c(c1)N(CCC1CCCCN1C)c1ccccc1S2 (configuration not stated),-20.5%,-12.7%,-6.7%,17.8µM*!,2.6%,-1.1
COc1ccc(C(OCC(O)CN2CCC(O)CC2)c2ccc(OC)cc2)cc1 (configuration not stated),5.1%,9.2%,-10.0%,-13.1%,-2.1%,0.0
CCN(CC)S(=O)(=O)c1ccc(C)c(C)c1,14.9%,6.4%,-7.3%,18.9%[59 µM],-1.5%,-0.8
COc1ccc(NC(=O)CN2CCN(CC(=O)Nc3ccc4c(c3)OCO4)CC2)cc1,13.1%,6.5%,0.4%,9.4%[12.7 µM],-0.9%,2.3
CCOC(=O)N1CCC(n2c(=S)[nH]c3ccccc3c2=O)CC1,22.6%,-13.3%,-5.9%,?,-0.6%,-2.1
COc1cc(OC)cc(-c2nc3nc(C)c(CCC(=O)Nc4ccc(C)c(C)c4)c(C)n3n2)c1,.,-2.7%,.,9.1%[59 µM],.,.
SMILES,Sfp PPTase inh,VDR inh,PLK1 PBD block,G9a block,Mm-Cpn inhibitor,CCT modulator
Cc1cc(C)nc(SCc2nc3nc(C)cc(C)n3c2Br)n1,0.0%,-8.6%,-7.2%,50.1µM*,-2.6%,0.3
CC1CCCN(C(=O)c2ccc([N+](=O)[O-])o2)C1 (configuration not stated),15.4%,15.0%,-1.1%,15.0%,-1.8%,1.3
Cc1sc2nc(C3CC3)nc(SCC(=O)NCc3ccco3)c2c1C,?,-3.1%,-7.6%,50.1µM*,-2.4%,3.6
O=C(O)c1ccc2c3c(ncnc13)-c1ccccc1C2=O,-11.0%,-11.5%,?,1.41µM*,-3.4%,-0.4
COc1cc(OC)cc(C(=O)OCC(=O)Nc2ccc(N3CCCCC3)cc2)c1,1.5%,-9.4%,-5.5%,10µM*,0.7%,-2.3
O=C(CSc1ccc(-c2cccs2)nn1)Nc1cccc(F)c1,.,-2.4%,.,17.8µM*,.,.
COC(=O)c1cc(Cl)ccc1NC(=O)Cn1c(C)cc(C)c(C#N)c1=O,.,-16.8%,.,1.4%[59 µM],.,.
CCC(=O)N1c2ccc(S(=O)(=O)CCC(=O)NCc3ccc4c(c3)OCO4)cc2CC1C (configuration not stated),-6.8%,?,23.8µM*,11.6%[0.501 µM],-3.4%,-2.9
Oc1ccc(CNc2ccc(C(F)(F)F)cc2Cl)c2cccnc12,.,.,.,1.78µM*,1.3%,.
NS(=O)(=O)c1ccc(CNS(=O)(=O)c2cc(Cl)ccc2Cl)cc1,13.5%,-8.5%,-7.8%,-2.8%[12.7 µM],1.8%,-38.4*
COc1ccccc1CNC(=O)c1cccc(N(C)C)c1,-3.5%,7.4%,-7.0%,8.91µM*,-1.9%,-0.8
Cc1nn(-c2ccccc2)c(C)c1NS(=O)(=O)c1ccccc1,6.9%,12.6%,-1.7%,13.0%[59 µM],0.4%,1.0
CC(C)(C)NC(=O)CSc1nc(-c2ccccc2)c(-c2ccccc2)[nH]1,-1.9%,-0.6%,-1.1%,16.2%[12.7 µM],-5.2%,-1.9
COC(=O)c1ccc2c(=O)n(CCCCCC(=O)NCc3ccc(Cl)cc3)c(=O)[nH]c2c1,.,10.2%,.,9.3%[59 µM],.,.
CO[C@@H]1COC(=O)CC=C[C@@H](C)[C@@H]2C=C[C@H](O)[C@@H](COC(=O)[C@H](C)NC(=O)CC=C[C@H]1C)O2,7.7%,.,.,.,.,.
CN(Cc1ccc(Cl)cc1)C(=O)c1ccccc1SCC(=O)N1CCCC1,.,0.0%,-19.5%,-1.5%,1.3%,-49.7*
O=C(CSc1n[nH]c(=O)n1Cc1ccccc1)Nc1ccc(F)c(F)c1F,?,-8.7%,-12.2%,39.8µM*,2.4%,-1.6
COc1ccc(/C=C/C(=O)NCC(=O)N2CCC(N(C)CCN3CCOCC3)CC2)cc1OC,-6.9%,-2.2%,-2.9%,7.94µM*,-1.8%,-1.1
COc1ccccc1C(=O)NC(=S)Nc1ccc(N2CCCC2)cc1,11.0%,-22.2%,-14.4%,44.7µM*,-3.5%,-1.5
O=C(NC1CCCCC1)N1CCCCCC1,8.5%,20.6%,-3.3%,-7.1%,-4.0%,3.0
